This passage reports Potency and outcome results from PubChem BioAssay (NCATS).

Molecules are shown by their SMILES. Results filed as inconclusive are left out. Where a call stands in place of a potency, no number is given. Calls of active or inactive are those of the source. Calls come from the whole dose curve; as a rule, active = well fitted curve in the direction sought with a large enough effect; inconclusive = small, poorly fitted or top-dose-only effect, or another doubt; inactive = no such curve, though single readings can be large; an effect the other way counts as inactive or inconclusive.

Sequence of Arylsulfatase A (Homo sapiens) (P15289 whole entry, looked up): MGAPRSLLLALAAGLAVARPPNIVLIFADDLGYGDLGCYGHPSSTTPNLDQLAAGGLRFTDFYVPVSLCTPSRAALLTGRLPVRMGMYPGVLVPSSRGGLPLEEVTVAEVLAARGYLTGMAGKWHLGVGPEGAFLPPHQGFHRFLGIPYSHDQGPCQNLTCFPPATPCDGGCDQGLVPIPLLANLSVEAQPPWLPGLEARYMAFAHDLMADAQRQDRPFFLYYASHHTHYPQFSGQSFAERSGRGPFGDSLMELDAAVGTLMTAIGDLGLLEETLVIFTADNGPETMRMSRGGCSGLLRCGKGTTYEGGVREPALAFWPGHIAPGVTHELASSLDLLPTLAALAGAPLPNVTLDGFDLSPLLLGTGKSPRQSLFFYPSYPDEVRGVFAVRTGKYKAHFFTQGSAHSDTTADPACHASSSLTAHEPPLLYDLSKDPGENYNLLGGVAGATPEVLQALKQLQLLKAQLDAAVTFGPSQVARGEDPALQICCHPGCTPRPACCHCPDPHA

One test addresses Arylsulfatase A (Homo sapiens) (UniProt P15289). Kind of test: qHTS screen for enhancers of Arylsulfatase A (ASA1): LOPAC Validation Assay (AID 720538). Note: potency is the fitted concentration of half-maximal effect. Conditions: ASA enzyme activity, LOPAC qHTS enhancer assay; series mostly up to 57.5 µM. The gist of the method:
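Read-out: fluorescence at Ex=525/Em=598 nm after 1N NaOH final stop. Patient fibroblasts carrying ASA-I179S had 48h compound exposure, then 14h room-temperature pNCS hydrolysis (0.5mM final) in lysis buffer. Signal increase = enhanced activity.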
Background: Quantitative high-throughput screening tests each substance at several concentrations.
In the case of `CC(=O)/C(C)=N/O`, the Potency result was “inactive”.

For the compound `C=CCN1CCc2c(cc(O)c(O)c2Br)[C@@H](c2ccccc2)C1`, the Potency entry was “inactive”.

As to `CN(CC[C@@H](Oc1ccc(C(F)(F)F)cc1)c1ccccc1)CC(=O)O`, the Potency entry is “inactive”.

For `O=C(O)/C=C/c1ccc(O)c(O)c1`, the Potency result was “inactive”.

Regarding `C=CCn1c(=O)c2c(nc(-c3ccc(S(=O)(=O)O)cc3)n2C)n(C)c1=O`, the Potency entry was “inactive”.

On to `CC1CCN(CC[C@H]2CCCN2S(=O)(=O)c2cccc(O)c2)CC1`, for which the Potency result was “inactive”.

Turning to `OC[C@H]1O[C@@H](n2cnc3cncnc32)[C@H](O)[C@@H]1O`, the Potency result was “inactive”.

Consider `CC(=O)NNC(=O)N1Cc2ccccc2Oc2ccc(Cl)cc21`, for which the Potency entry is “inactive”.

As to `CCCCCCC/C=C\CCCCCCCCC(=O)O`, the Potency result was “inactive”.

Consider `COc1cc(/C=C(\C#N)C(=O)c2ccc(O)c(O)c2)cc(I)c1O`, for which the Potency was 21.3 µM (active).

For the compound `CCN(CC)CCCCCCCCOC(=O)c1cc(OC)c(OC)c(OC)c1`, the Potency result is “inactive”.

Take `CC(=O)NCCc1c[nH]c2ccc(O)cc12`: the Potency result is “inactive”.

As to `O=C(O)/C=C/c1cnc[nH]1`, the Potency entry is “inactive”.

In the case of `OC[C@H]1NC[C@@H](O)[C@@H]1O`, the Potency entry was “inactive”.

With `Cc1ccc2c(c1)C(N1CCN(C)CC1)=Nc1cccnc1N2`, the Potency result is “inactive”.

`O=C(N[C@@H](Cc1ccccc1)C(=O)CCl)OCc1ccccc1`: the Potency result is “inactive”.

On to `Nc1ncnc2c1nc(Br)n2C1OC2COP(=O)(O)O[C@@H]2C1O` (stereo partly specified), for which the Potency entry is “inactive”.

In the case of `N[C@@H](CS(=O)O)C(=O)O`, the Potency result is “inactive”.

As to `CCC(=O)N1CCN(C(=O)c2ccccc2)CC1`, the Potency result is “inactive”.

On to `Cc1ccc([N+](=O)[O-])cc1S(=O)(=O)N(C)C`, for which the Potency result is “inactive”.

Consider `OC[C@H]1O[C@H](n2cnc3c(N[C@H]4CCC[C@@H]4O)ncnc32)[C@H](O)[C@@H]1O`, for which the Potency entry was “inactive”.

Turning to `COc1ccccc1N1CCN(CCCNc2c(C)c(=O)n(C)c(=O)n2C)CC1`, the Potency entry was “inactive”.

For `CCCCCCCCCCCCCCCCCCOC[C@H](COP(=O)([O-])OCC[N+](C)(C)C)OC`, the Potency entry was “inactive”.

As for `COc1cccc(OC)c1OCCNCC1CSc2ccccc2O1` (stereo unspecified), the Potency was 1.07 µM (active).

As for `CC[n+]1c(/C=C/C=C2/N(C)c3ccccc3C2(C)C)sc2ccccc21`, the Potency entry is “inactive”.

Regarding `CCCn1c(=O)c2[nH]c(C3CCCC3)nc2n(CCC)c1=O`, the Potency entry was “inactive”.

Take `CN(C)CCCc1cc(C(=O)Nc2ccc(-c3ccncc3)cc2)ccc1O`: the Potency result is “inactive”.

Take `CC(N)(C(=O)O)c1ccc(C(=O)O)cc1` (stereo unspecified): the Potency entry is “inactive”.

For the compound `C[N+](C)(C)CC=O`, the Potency entry was “inactive”.

Take `CC(=O)O[C@H]1CC2(C)[C@@H](C[C@@H](O)[C@H]3[C@@]4(C)CC[C@@H](O)[C@@H](C)[C@@H]4CC[C@@]32C)C1=C(CCC=C(C)C)C(=O)O` (stereo partly specified): the Potency result is “inactive”.

Consider `Cc1cc2c(cc1Cl)N(C(=O)Nc1ccnc3ccccc13)CC2`, for which the Potency entry is “inactive”.

Consider `CC(N)(Cc1ccc(O)c(O)c1)C(=O)O` (stereo unspecified), for which the Potency result is “inactive”.

`CCn1c(=O)[nH]c2cc(Cl)c(Cl)cc21`: the Potency entry was “inactive”.

Consider `CC[C@H](NC(=O)c1c(C)c(-c2ccccc2)nc2ccccc12)c1ccccc1`, for which the Potency result was “inactive”.

As to `CCCCCCCCCC(=O)NC(CN1CCOCC1)[C@H](O)c1ccccc1` (stereo partly specified), the Potency entry was “inactive”.

As to `O=C1Cc2c([nH]c3ccc(Br)cc23)-c2ccccc2N1`, the Potency result is “inactive”.

Consider `NC1CCN(O)C1=O` (stereo unspecified), for which the Potency result is “inactive”.

For `NC1(C(=O)O)CC1`, the Potency result was “inactive”.

Tested on in the next test: not listed separately
Kind of test: qHTS for compounds that reverse cellular toxicity of Amyloid beta (A-beta) peptide in yeast: LOPAC Validation Assay (AID 720559). Conditions: yeast expressing A-beta; series mostly up to 46.1 µM. The gist of the method:
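OD600 growth readout after 48 hr at 30 C; A-beta-toxic yeast plus pinned compounds in medium. Normalization: DMSO = negative, equimolar FeCl3 + clioquinol = positive.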
For `CC(=O)/C(C)=N/O`, the compound was called inactive.

As to `C=CCN1CCc2c(cc(O)c(O)c2Br)[C@@H](c2ccccc2)C1`, the result was inactive.

Regarding `CN(CC[C@@H](Oc1ccc(C(F)(F)F)cc1)c1ccccc1)CC(=O)O`, the compound was classed as inactive.

With `O=C(O)/C=C/c1ccc(O)c(O)c1`, the compound was called inactive.

Consider `C=CCn1c(=O)c2c(nc(-c3ccc(S(=O)(=O)O)cc3)n2C)n(C)c1=O`, for which the result was inactive.

Take `CC1CCN(CC[C@H]2CCCN2S(=O)(=O)c2cccc(O)c2)CC1`: the compound was classed as inactive.

Turning to `OC[C@H]1O[C@@H](n2cnc3cncnc32)[C@H](O)[C@@H]1O`, the outcome was inactive.

Take `CC(=O)NNC(=O)N1Cc2ccccc2Oc2ccc(Cl)cc21`: the compound was called inactive.

`CCCCCCC/C=C\CCCCCCCCC(=O)O`: the result was inactive.

For the compound `COc1cc(/C=C(\C#N)C(=O)c2ccc(O)c(O)c2)cc(I)c1O`, the compound was called inactive.

With `CCN(CC)CCCCCCCCOC(=O)c1cc(OC)c(OC)c(OC)c1`, the call was inactive.

As to `CC(=O)NCCc1c[nH]c2ccc(O)cc12`, the compound was classed as inactive.

As for `O=C(O)/C=C/c1cnc[nH]1`, the outcome was inactive.

`OC[C@H]1NC[C@@H](O)[C@@H]1O`: the compound was called inactive.

Consider `Cc1ccc2c(c1)C(N1CCN(C)CC1)=Nc1cccnc1N2`, for which the call was inactive.

For `O=C(N[C@@H](Cc1ccccc1)C(=O)CCl)OCc1ccccc1`, the outcome was inactive.

For the compound `Nc1ncnc2c1nc(Br)n2C1OC2COP(=O)(O)O[C@@H]2C1O` (stereo partly specified), the outcome was inactive.

Consider `N[C@@H](CS(=O)O)C(=O)O`, for which the compound was called inactive.

For `CCC(=O)N1CCN(C(=O)c2ccccc2)CC1`, the compound was classed as inactive.

In the case of `Cc1ccc([N+](=O)[O-])cc1S(=O)(=O)N(C)C`, the compound was classed as inactive.

`OC[C@H]1O[C@H](n2cnc3c(N[C@H]4CCC[C@@H]4O)ncnc32)[C@H](O)[C@@H]1O`: the call was inactive.

As to `COc1ccccc1N1CCN(CCCNc2c(C)c(=O)n(C)c(=O)n2C)CC1`, the compound was called inactive.

`CCCCCCCCCCCCCCCCCCOC[C@H](COP(=O)([O-])OCC[N+](C)(C)C)OC`: the result was inactive.

With `COc1cccc(OC)c1OCCNCC1CSc2ccccc2O1` (stereo unspecified), the result was inactive.

On to `CC[n+]1c(/C=C/C=C2/N(C)c3ccccc3C2(C)C)sc2ccccc21`, for which the compound was classed as inactive.

Turning to `CCCn1c(=O)c2[nH]c(C3CCCC3)nc2n(CCC)c1=O`, the outcome was inactive.

Take `CN(C)CCCc1cc(C(=O)Nc2ccc(-c3ccncc3)cc2)ccc1O`: the result was inactive.

For the compound `CC(N)(C(=O)O)c1ccc(C(=O)O)cc1` (stereo unspecified), the result was inactive.

For `C[N+](C)(C)CC=O`, the compound was called inactive.

For `CC(=O)O[C@H]1CC2(C)[C@@H](C[C@@H](O)[C@H]3[C@@]4(C)CC[C@@H](O)[C@@H](C)[C@@H]4CC[C@@]32C)C1=C(CCC=C(C)C)C(=O)O` (stereo partly specified), the compound was called inactive.

For the compound `Cc1cc2c(cc1Cl)N(C(=O)Nc1ccnc3ccccc13)CC2`, the compound was called inactive.

Take `CC(N)(Cc1ccc(O)c(O)c1)C(=O)O` (stereo unspecified): the result was inactive.

Take `CCn1c(=O)[nH]c2cc(Cl)c(Cl)cc21`: the call was inactive.

On to `CC[C@H](NC(=O)c1c(C)c(-c2ccccc2)nc2ccccc12)c1ccccc1`, for which the compound was classed as inactive.

In the case of `CCCCCCCCCC(=O)NC(CN1CCOCC1)[C@H](O)c1ccccc1` (stereo partly specified), the call was inactive.

For `O=C1Cc2c([nH]c3ccc(Br)cc23)-c2ccccc2N1`, the compound was classed as inactive.

Turning to `NC1CCN(O)C1=O` (stereo unspecified), the compound was classed as inactive.

Consider `NC1(C(=O)O)CC1`, for which the result was inactive.
